In PMC7862700, “An all-to-all approach to the identification of sequence-specific readers for epigenetic DNA modifications on cytosine” one finds binding signal data, which are given here for seven sequences.

What all share (assay): DAPPL (digital affinity profiling via proximity ligation, sequencing); 10 mM Tris-HCl pH 7.5, 50 mM NaCl, 1 mM DTT, 4% glycerol, room temperature, 30 min; GST-TFs on glutathione beads, 16-mer random dsDNA library, 0.1% formaldehyde crosslink after washing; high values mean tight binding
The target of one assay is T1, FEV (Homo sapiens, UniProt Q99581 1-238).
T1 sequence: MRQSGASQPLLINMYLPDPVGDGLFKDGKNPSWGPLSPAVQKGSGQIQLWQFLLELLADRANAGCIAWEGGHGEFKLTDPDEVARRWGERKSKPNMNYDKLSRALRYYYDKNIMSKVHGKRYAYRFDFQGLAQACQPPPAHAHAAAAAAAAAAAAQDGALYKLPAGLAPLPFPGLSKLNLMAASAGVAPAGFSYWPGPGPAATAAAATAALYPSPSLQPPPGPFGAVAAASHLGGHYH
Conditions: protein: recombinant; tags: N-terminal GST; dsDNA, one strand shown. In outline:
(§1)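 In yeast, human transcription factors were expressed with a GST fusion, then pulled down on glutathione beads and given DNA barcodes. Pooled with a tag-only sample, they were exposed to 200 nmole of a 16-mer random double-stranded DNA library (Tris/NaCl/DTT/glycerol buffer, room temperature, 30 min), washed, crosslinked with 0.1% formaldehyde, proximity-ligated using BsaI/T4 ligase for 1 h at 37 °C, PCR-amplified and read on an Illumina NextSeq500. Each hexamer's frequency of reads for a factor, divided by the matching frequency for the tag-only sample, gives the binding signal.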

The next assay deals with ETV5 (Homo sapiens, UniProt P41161 1-510). Particulars: protein: recombinant; tags: N-terminal GST; dsDNA, one strand shown. In outline: as §1
ETV5, sequence (P41161 whole entry): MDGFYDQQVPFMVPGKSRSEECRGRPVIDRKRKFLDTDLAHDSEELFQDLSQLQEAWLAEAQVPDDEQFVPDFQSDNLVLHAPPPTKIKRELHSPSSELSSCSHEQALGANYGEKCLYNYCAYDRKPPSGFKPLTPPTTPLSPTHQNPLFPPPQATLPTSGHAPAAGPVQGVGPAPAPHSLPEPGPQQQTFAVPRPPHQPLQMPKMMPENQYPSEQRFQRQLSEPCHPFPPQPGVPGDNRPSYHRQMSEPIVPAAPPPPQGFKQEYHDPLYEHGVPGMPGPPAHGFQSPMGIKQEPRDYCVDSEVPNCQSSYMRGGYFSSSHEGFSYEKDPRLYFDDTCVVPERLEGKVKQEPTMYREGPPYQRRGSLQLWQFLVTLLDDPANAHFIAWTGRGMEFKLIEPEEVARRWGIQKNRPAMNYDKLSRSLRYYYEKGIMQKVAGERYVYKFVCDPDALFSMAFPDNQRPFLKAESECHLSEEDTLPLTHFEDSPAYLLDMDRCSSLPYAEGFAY
The target of another assay is HSF1 (Homo sapiens, UniProt Q00613 1-529). Conditions: protein: recombinant; tags: N-terminal GST; chain copies: 3; dsDNA, one strand shown. Put shortly:
as §1

Another assay has as its target T2, SPIC (Homo sapiens, UniProt Q8N5J4 1-248).
T2 sequence: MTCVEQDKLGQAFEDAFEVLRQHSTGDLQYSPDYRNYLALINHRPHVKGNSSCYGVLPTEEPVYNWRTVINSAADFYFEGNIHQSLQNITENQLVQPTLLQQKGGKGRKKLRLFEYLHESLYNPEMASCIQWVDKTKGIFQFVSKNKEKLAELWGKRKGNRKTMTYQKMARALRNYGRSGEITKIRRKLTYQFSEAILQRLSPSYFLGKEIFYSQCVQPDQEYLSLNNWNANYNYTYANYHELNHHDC
Particulars: protein: recombinant; tags: N-terminal GST; dsDNA, one strand shown. Put shortly: as §1

For a further assay, the target named is ELF4 (Homo sapiens, UniProt Q99607 1-663). Particulars: protein: recombinant; tags: N-terminal GST; dsDNA, one strand shown. Put shortly:
as §1

A further assay deals with T3, ELK4 (Homo sapiens, UniProt P28324-2 1-405).
T3 sequence: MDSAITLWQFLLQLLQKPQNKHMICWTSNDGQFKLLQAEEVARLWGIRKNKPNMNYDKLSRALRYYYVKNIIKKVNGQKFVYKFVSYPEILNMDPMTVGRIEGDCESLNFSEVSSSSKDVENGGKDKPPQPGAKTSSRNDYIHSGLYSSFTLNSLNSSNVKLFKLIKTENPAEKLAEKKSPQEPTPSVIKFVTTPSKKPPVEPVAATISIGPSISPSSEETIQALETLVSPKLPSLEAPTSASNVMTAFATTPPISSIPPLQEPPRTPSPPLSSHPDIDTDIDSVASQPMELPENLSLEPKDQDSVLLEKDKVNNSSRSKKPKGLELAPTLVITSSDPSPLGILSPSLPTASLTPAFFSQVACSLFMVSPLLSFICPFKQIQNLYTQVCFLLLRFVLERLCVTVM
Conditions: protein: recombinant; tags: N-terminal GST; dsDNA, one strand shown. Put shortly: as §1

In the next assay the target is T4, ETV2 (Homo sapiens, UniProt O00321 1-342).
T4 sequence: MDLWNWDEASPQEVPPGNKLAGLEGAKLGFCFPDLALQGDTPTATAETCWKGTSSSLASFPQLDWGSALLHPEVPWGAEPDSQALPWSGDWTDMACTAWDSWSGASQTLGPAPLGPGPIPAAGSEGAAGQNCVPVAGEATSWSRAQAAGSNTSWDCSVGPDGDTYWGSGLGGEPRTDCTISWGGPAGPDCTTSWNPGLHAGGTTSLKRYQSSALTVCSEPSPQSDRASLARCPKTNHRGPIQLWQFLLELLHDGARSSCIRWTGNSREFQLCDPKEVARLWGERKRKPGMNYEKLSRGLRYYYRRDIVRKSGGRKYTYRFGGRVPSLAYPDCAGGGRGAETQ
Particulars: protein: recombinant; tags: N-terminal GST; dsDNA, one strand shown. Put shortly:
as §1

The target in the next assay is T5, ELF3 (Homo sapiens, UniProt P78545 1-371).
T5 sequence: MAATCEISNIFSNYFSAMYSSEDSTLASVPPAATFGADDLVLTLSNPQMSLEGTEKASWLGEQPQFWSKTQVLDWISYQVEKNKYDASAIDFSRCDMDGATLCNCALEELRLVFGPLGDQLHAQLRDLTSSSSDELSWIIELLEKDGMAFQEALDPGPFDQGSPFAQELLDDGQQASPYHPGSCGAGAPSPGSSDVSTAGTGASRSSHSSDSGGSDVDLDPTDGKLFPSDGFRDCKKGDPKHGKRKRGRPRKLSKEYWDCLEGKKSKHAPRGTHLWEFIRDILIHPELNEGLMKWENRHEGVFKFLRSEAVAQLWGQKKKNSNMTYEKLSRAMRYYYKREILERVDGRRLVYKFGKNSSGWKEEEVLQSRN
Particulars: protein: recombinant; tags: N-terminal GST; dsDNA, one strand shown. In outline: as §1

The next assay deals with CRX (Homo sapiens, UniProt O43186 1-299). Particulars: protein: recombinant; tags: N-terminal GST; dsDNA, one strand shown. Put shortly: as §1
CRX, sequence (O43186 whole entry): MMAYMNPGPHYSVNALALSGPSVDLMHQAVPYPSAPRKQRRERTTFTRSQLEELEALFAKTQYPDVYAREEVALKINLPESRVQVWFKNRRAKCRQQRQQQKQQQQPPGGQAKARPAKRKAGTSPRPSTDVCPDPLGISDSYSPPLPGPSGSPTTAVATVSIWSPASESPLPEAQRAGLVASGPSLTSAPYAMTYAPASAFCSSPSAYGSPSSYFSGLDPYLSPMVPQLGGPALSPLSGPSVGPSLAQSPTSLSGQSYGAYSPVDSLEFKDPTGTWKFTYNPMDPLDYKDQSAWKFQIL
The next assay addresses ETV1 (Homo sapiens, UniProt P50549 1-477). Particulars: protein: recombinant; tags: N-terminal GST; dsDNA, one strand shown. Put shortly: as §1

ETV1, sequence (P50549 whole entry): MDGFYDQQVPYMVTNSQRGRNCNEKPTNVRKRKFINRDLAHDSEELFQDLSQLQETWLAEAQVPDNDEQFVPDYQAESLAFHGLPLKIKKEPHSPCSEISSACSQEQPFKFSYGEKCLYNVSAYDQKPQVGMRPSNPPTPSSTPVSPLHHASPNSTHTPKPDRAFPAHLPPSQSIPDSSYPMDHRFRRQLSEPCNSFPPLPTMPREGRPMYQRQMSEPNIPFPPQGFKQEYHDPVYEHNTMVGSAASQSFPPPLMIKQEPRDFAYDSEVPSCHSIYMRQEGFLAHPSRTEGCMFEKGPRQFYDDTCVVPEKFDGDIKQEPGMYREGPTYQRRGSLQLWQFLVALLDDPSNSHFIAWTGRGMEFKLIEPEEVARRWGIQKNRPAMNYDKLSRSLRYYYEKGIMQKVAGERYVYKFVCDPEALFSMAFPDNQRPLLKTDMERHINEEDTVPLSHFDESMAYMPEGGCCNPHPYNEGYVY
ELF4, sequence (Q99607 whole entry): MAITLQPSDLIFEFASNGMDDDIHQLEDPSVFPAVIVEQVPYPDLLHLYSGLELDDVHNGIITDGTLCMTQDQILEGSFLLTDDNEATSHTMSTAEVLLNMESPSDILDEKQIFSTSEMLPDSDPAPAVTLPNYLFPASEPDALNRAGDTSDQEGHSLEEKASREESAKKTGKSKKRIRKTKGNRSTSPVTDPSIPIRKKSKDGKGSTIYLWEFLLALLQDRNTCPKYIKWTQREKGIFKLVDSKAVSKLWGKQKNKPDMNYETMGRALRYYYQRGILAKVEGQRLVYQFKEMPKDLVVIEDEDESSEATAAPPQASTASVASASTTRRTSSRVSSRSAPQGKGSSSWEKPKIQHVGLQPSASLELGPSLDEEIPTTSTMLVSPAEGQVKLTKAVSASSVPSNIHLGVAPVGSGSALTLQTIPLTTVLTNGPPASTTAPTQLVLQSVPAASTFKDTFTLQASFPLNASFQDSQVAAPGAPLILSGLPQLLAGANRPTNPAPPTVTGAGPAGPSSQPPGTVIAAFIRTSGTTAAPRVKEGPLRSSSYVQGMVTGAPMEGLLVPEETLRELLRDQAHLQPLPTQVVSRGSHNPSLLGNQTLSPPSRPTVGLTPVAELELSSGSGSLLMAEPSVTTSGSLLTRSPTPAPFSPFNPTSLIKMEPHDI
HSF1, sequence (Q00613 whole entry): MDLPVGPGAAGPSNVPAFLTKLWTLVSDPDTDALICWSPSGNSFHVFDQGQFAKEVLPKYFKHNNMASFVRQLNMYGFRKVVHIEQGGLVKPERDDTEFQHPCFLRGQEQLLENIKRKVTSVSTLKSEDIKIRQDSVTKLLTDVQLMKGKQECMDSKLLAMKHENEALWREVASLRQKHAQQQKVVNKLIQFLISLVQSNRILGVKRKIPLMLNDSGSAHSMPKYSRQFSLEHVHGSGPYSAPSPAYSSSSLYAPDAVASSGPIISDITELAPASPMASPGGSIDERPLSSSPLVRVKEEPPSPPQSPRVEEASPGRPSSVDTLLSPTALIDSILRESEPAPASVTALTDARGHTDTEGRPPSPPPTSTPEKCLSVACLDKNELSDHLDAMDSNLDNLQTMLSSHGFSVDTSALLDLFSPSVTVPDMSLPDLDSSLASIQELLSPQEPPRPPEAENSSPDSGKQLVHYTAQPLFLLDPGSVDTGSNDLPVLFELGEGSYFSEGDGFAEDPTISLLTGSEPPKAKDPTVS

Consider TCTCCC, for which the binding signal in the assay with FEV is 1.7 fold enrichment (6-mer frequency, TF over GST control); in the assay with ETV5, 1.64 fold enrichment (6-mer frequency, TF over GST control); with HSF1, 1.65 fold enrichment (6-mer frequency, TF over GST control); in the assay with SPIC it was 1.51 fold enrichment (6-mer frequency, TF over GST control); in the assay with ELF4 it was 1.78 fold enrichment (6-mer frequency, TF over GST control); in the assay with ELK4, 1.63 fold enrichment (6-mer frequency, TF over GST control). Further, the binding signal is 1.54 fold enrichment (6-mer frequency, TF over GST control) with ETV2; 1.78 fold enrichment (6-mer frequency, TF over GST control) with ELF3; 1.7 fold enrichment (6-mer frequency, TF over GST control) with CRX; 1.78 fold enrichment (6-mer frequency, TF over GST control) with ETV1.

Turning to CTTGGA, the binding signal with FEV was 1.04 fold enrichment (6-mer frequency, TF over GST control); with ETV5, 1.12 fold enrichment (6-mer frequency, TF over GST control); with HSF1, 1.26 fold enrichment (6-mer frequency, TF over GST control); with SPIC, 1.2 fold enrichment (6-mer frequency, TF over GST control); with ELF4, 1.21 fold enrichment (6-mer frequency, TF over GST control); with ELK4, 1.09 fold enrichment (6-mer frequency, TF over GST control). The binding signal was 1.12 fold enrichment (6-mer frequency, TF over GST control) with ETV2; 1.3 fold enrichment (6-mer frequency, TF over GST control) with ELF3; 1.17 fold enrichment (6-mer frequency, TF over GST control) with CRX; 1.17 fold enrichment (6-mer frequency, TF over GST control) with ETV1.

As for ACTTCG, the binding signal was 1.42 fold enrichment (6-mer frequency, TF over GST control) with FEV; 1.39 fold enrichment (6-mer frequency, TF over GST control) with ETV5; 1.65 fold enrichment (6-mer frequency, TF over GST control) with HSF1; 1.55 fold enrichment (6-mer frequency, TF over GST control) with SPIC; 1.47 fold enrichment (6-mer frequency, TF over GST control) with ELF4; 1.25 fold enrichment (6-mer frequency, TF over GST control) with ELK4. In addition, the binding signal is 1.45 fold enrichment (6-mer frequency, TF over GST control) with ETV2; 1.23 fold enrichment (6-mer frequency, TF over GST control) with ELF3; 1.3 fold enrichment (6-mer frequency, TF over GST control) with CRX; 1.46 fold enrichment (6-mer frequency, TF over GST control) with ETV1.

Take ATACAG: the binding signal with FEV is 1.14 fold enrichment (6-mer frequency, TF over GST control); with ETV5 it was 1.13 fold enrichment (6-mer frequency, TF over GST control); with HSF1, 1.02 fold enrichment (6-mer frequency, TF over GST control); in the assay with SPIC, 1.14 fold enrichment (6-mer frequency, TF over GST control); in the assay with ELF4, 1.18 fold enrichment (6-mer frequency, TF over GST control); in the assay with ELK4, 1.08 fold enrichment (6-mer frequency, TF over GST control). Moreover, the binding signal with ETV2 was 1.24 fold enrichment (6-mer frequency, TF over GST control); with ELF3, 1.12 fold enrichment (6-mer frequency, TF over GST control); in the assay with CRX it was 1.02 fold enrichment (6-mer frequency, TF over GST control); with ETV1, 1.11 fold enrichment (6-mer frequency, TF over GST control).

As to CTTAAC, the binding signal with FEV was 1.27 fold enrichment (6-mer frequency, TF over GST control); with ETV5 it was 1.26 fold enrichment (6-mer frequency, TF over GST control); with HSF1, 1.72 fold enrichment (6-mer frequency, TF over GST control); with SPIC, 1.18 fold enrichment (6-mer frequency, TF over GST control); with ELF4, 1.28 fold enrichment (6-mer frequency, TF over GST control); with ELK4 it was 1.34 fold enrichment (6-mer frequency, TF over GST control). The binding signal with ETV2 was 1.25 fold enrichment (6-mer frequency, TF over GST control); with ELF3, 1.36 fold enrichment (6-mer frequency, TF over GST control); with CRX it was 2.4 fold enrichment (6-mer frequency, TF over GST control); with ETV1, 1.14 fold enrichment (6-mer frequency, TF over GST control).

For the sequence TCTGCT, the binding signal with FEV is 1.28 fold enrichment (6-mer frequency, TF over GST control); in the assay with ETV5, 1.29 fold enrichment (6-mer frequency, TF over GST control); in the assay with HSF1, 1.33 fold enrichment (6-mer frequency, TF over GST control); with SPIC, 1.43 fold enrichment (6-mer frequency, TF over GST control); with ELF4, 1.3 fold enrichment (6-mer frequency, TF over GST control); in the assay with ELK4, 1.57 fold enrichment (6-mer frequency, TF over GST control). Also, the binding signal with ETV2 was 1.53 fold enrichment (6-mer frequency, TF over GST control); in the assay with ELF3, 1.11 fold enrichment (6-mer frequency, TF over GST control); with CRX, 1.33 fold enrichment (6-mer frequency, TF over GST control); with ETV1 it was 1.32 fold enrichment (6-mer frequency, TF over GST control).

Take ACTACT: the binding signal with FEV is 1.3 fold enrichment (6-mer frequency, TF over GST control); in the assay with ETV5, 1.19 fold enrichment (6-mer frequency, TF over GST control); with HSF1, 1.12 fold enrichment (6-mer frequency, TF over GST control); in the assay with SPIC, 1.26 fold enrichment (6-mer frequency, TF over GST control); in the assay with ELF4, 1.22 fold enrichment (6-mer frequency, TF over GST control); with ELK4, 1.36 fold enrichment (6-mer frequency, TF over GST control). Moreover, the binding signal with ETV2 was 1.44 fold enrichment (6-mer frequency, TF over GST control); in the assay with ELF3 it was 1.24 fold enrichment (6-mer frequency, TF over GST control); in the assay with CRX, 1.11 fold enrichment (6-mer frequency, TF over GST control); with ETV1, 1.14 fold enrichment (6-mer frequency, TF over GST control).
